# Test results reported in PubChem BioAssay AID1159580 (chemical genetic matrix, 2015).
# Several values for one entry are separate records, joined by “and”; a condition that tells them apart may be missing. Identical values can stand only once. Out of some 5,500 compounds screened, about 2,000 (36%) were called active. About 18% were inconclusive and are not listed. Cut-off read from the data, not from the text of the source: active = normalized growth mostly below about 0.91 (no sharp cut-off); inconclusive = no clear call, values can overlap the other calls; inactive = mostly above about 0.92. The list shows a part of the results.
# Assay: chemical genetic growth profiling, strain panel (AID 1159580);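 note: tested at 20 µM; growth read once vehicle control cultures reached saturation at 30 °C; 1 = growth at the plate median or of vehicle wells; lower values mean less growth of the strain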
# Details: S. cerevisiae deletion strains, growth OD
structure (smiles),measurement,setting,value
CC1=CC(=O)C(C(C)C)=CC1=O,normalized growth,"locus YAL013W, strain DEP1, stronger effect = lower value",0.784 (active)
same,normalized growth,"locus YAL021C, strain ccr4, stronger effect = lower value",0.91 (inactive)
same,normalized growth,"locus YAL026C, strain drs2, stronger effect = lower value",0.711 (active)
same,normalized growth,"locus YAL030W, strain snc1, stronger effect = lower value",0.914 (active)
same,normalized growth,"locus YBL061C, strain skt5, stronger effect = lower value",0.992 (inactive)
same,normalized growth,"locus YBR009C, strain hhf1, stronger effect = lower value",0.488 (active)
same,normalized growth,"locus YBR021W, strain FUR4, stronger effect = lower value",0.827 (active)
same,normalized growth,"locus YBR023C, strain chs3, stronger effect = lower value",0.997 (inactive)
same,normalized growth,"locus YBR171W, strain sec66, stronger effect = lower value",0.996 (inactive)
same,normalized growth,"locus YBR229C, strain ROT2, stronger effect = lower value",0.984 (inactive)
same,normalized growth,"locus YBR231C, strain swc5, stronger effect = lower value",0.956 (inactive)
same,normalized growth,"locus YBR279W, strain paf1, stronger effect = lower value",0.98 (inactive)
same,normalized growth,"locus YCL011C, strain gbp2, stronger effect = lower value",0.375 (active)
same,normalized growth,"locus YCL016C, strain dcc1, stronger effect = lower value",0.984 (inactive)
same,normalized growth,"locus YCL029C, strain bik1, stronger effect = lower value",0.926 (inactive)
same,normalized growth,"locus YCL061C, strain MRC1, stronger effect = lower value",0.966 (inactive)
same,normalized growth,"locus YCL069W, strain vba3, stronger effect = lower value",0.993 (inactive)
same,normalized growth,"locus YCR088W, strain abp1, stronger effect = lower value",0.777 (active)
same,normalized growth,"locus YDL005C, strain med2, stronger effect = lower value",0.974 (inactive)
same,normalized growth,"locus YDL035C, strain GPR1, stronger effect = lower value",0.859 (inactive)
same,normalized growth,"locus YDL040C, strain nat1, stronger effect = lower value",0.996 (inactive)
same,normalized growth,"locus YDL074C, strain BRE1, stronger effect = lower value",0.797 (inactive)
same,normalized growth,"locus YDL101C, strain DUN1, stronger effect = lower value",0.954 (inactive)
same,normalized growth,"locus YDL185W, strain tfp1, stronger effect = lower value",0.935 (inactive)
same,normalized growth,"locus YDL192W, strain arf1, stronger effect = lower value",0.776 (active)
same,normalized growth,"locus YDR001C, strain nth1, stronger effect = lower value",1 (inactive)
same,normalized growth,"locus YDR069C, strain doa4, stronger effect = lower value",0.988 (inactive)
same,normalized growth,"locus YDR101C, strain arx1, stronger effect = lower value",0.87 (active)
same,normalized growth,"locus YDR137W, strain rgp1, stronger effect = lower value",0.665 (active)
same,normalized growth,"locus YDR159W, strain sac3, stronger effect = lower value",0.773 (active)
same,normalized growth,"locus YDR162C, strain NBP2, stronger effect = lower value",0.858 (inactive)
same,normalized growth,"locus YDR195W, strain ref2",1.03 (inactive)
same,normalized growth,"locus YDR297W, strain sur2, stronger effect = lower value",0.989 (inactive)
same,normalized growth,"locus YDR318W, strain mcm21, stronger effect = lower value",0.878 (active)
same,normalized growth,"locus YDR335W, strain msn5, stronger effect = lower value",0.998 (inactive)
same,normalized growth,"locus YDR388W, stronger effect = lower value",0.925 (active)
same,normalized growth,"locus YDR392W, strain spt3, stronger effect = lower value",0.455 (active)
same,normalized growth,"locus YDR502C, strain sam2, stronger effect = lower value",0.857 (active)
same,normalized growth,"locus YEL003W, strain gim4, stronger effect = lower value",0.416 (active)
same,normalized growth,"locus YEL037C, strain rad23, stronger effect = lower value",0.996 (inactive)
same,normalized growth,"locus YEL061C, strain CIN8 (second series), stronger effect = lower value",0.917 (inactive)
same,normalized growth,"locus YER015W, strain faa2, stronger effect = lower value",0.989 (inactive)
same,normalized growth,"locus YER016W, strain bim1, stronger effect = lower value",1.01 (inactive)
same,normalized growth,"locus YER110C, stronger effect = lower value",0.922 (inactive)
same,normalized growth,"locus YER111C, strain swi4, stronger effect = lower value",0.994 (inactive)
same,normalized growth,"locus YER155C, strain BEM2 (second series), stronger effect = lower value",0.425 (active)
same,normalized growth,"locus YER155C, strain BEM2, stronger effect = lower value",0.871 (active)
same,normalized growth,"locus YER167W, strain BCK2, stronger effect = lower value",0.897 (active)
same,normalized growth,"locus YFR010W, strain ubp6, stronger effect = lower value",0.93 (inactive)
same,normalized growth,"locus YGL078C, strain dbp3, stronger effect = lower value",0.932 (inactive)
same,normalized growth,"locus YGL086W, strain mad1, stronger effect = lower value",0.846 (active)
same,normalized growth,"locus YGL167C, strain pmr1, stronger effect = lower value",0.996 (inactive)
same,normalized growth,"locus YGL173C, strain kem1, stronger effect = lower value",0.947 (inactive)
same,normalized growth,"locus YGL227W, strain vid30, stronger effect = lower value",0.217 (active)
same,normalized growth,"locus YGL240W, strain doc1, stronger effect = lower value",0.938 (inactive)
same,normalized growth,"locus YGL248W, strain PDE1, stronger effect = lower value",0.849 (active)
same,normalized growth,"locus YGL253W, strain hxk2, stronger effect = lower value",0.956 (inactive)
same,normalized growth,"locus YGR078C, strain PAC10, stronger effect = lower value",0.547 (active)
same,normalized growth,"locus YGR135W, strain pre9, stronger effect = lower value",0.826 (active)
same,normalized growth,"locus YGR252W, strain gcn5, stronger effect = lower value",0.746 (active)
same,normalized growth,"locus YHR013C, strain ard1, stronger effect = lower value",0.995 (inactive)
same,normalized growth,"locus YHR027C, strain rpn1, stronger effect = lower value",0.996 (inactive)
same,normalized growth,"locus YHR030C, strain SLT2, stronger effect = lower value",0.556 (active) and 0.951 (inactive)
same,normalized growth,"locus YHR079C, strain IRE1 (second series), stronger effect = lower value",0.935 (inactive)
same,normalized growth,"locus YHR079C, strain IRE1, stronger effect = lower value",0.941 (inactive)
same,normalized growth,"locus YHR094C, strain hxt1, stronger effect = lower value",0.949 (inactive)
same,normalized growth,"locus YHR129C, strain ARP1, stronger effect = lower value",0.864 (active)
same,normalized growth,"locus YHR142W, strain chs7, stronger effect = lower value",0.775 (active)
same,normalized growth,"locus YHR200W, strain rpn10, stronger effect = lower value",0.911 (active)
same,normalized growth,"locus YIL066C, strain RNR3, stronger effect = lower value",0.828 (active)
same,normalized growth,"locus YIL073C, strain SPO22, stronger effect = lower value",0.765 (inactive)
same,normalized growth,"locus YIL125W, strain kgd1, stronger effect = lower value",0.926 (active)
same,normalized growth,"locus YIR030C, strain dcg1, stronger effect = lower value",0.9 (active)
same,normalized growth,"locus YJL092W, strain hpr5, stronger effect = lower value",0.989 (inactive)
same,normalized growth,"locus YJL095W, strain BCK1 (second series), stronger effect = lower value",0.928 (inactive)
same,normalized growth,"locus YJL095W, strain BCK1, stronger effect = lower value",0.468 (active) and 0.942 (inactive)
same,normalized growth,"locus YJL115W, strain asf1, stronger effect = lower value",0.981 (inactive)
same,normalized growth,"locus YJL129C, strain trk1, stronger effect = lower value",0.65 (active)
same,normalized growth,"locus YJL134W, strain LCB3, stronger effect = lower value",0.982 (inactive)
same,normalized growth,"locus YJL154C, strain vps35, stronger effect = lower value",0.989 (inactive)
same,normalized growth,"locus YJL164C, strain tpk1, stronger effect = lower value",0.785 (active)
same,normalized growth,"locus YJL166W, strain qcr8, stronger effect = lower value",0.415 (active)
same,normalized growth,"locus YJL168C, strain set2, stronger effect = lower value",0.942 (inactive)
same,normalized growth,"locus YJL187C, strain SWE1 (second series), stronger effect = lower value",0.931 (inactive)
same,normalized growth,"locus YJL187C, strain SWE1, stronger effect = lower value",0.974 (inactive)
same,normalized growth,"locus YJR043C, strain POL32, stronger effect = lower value",0.79 (active)
